Experimental findings from PubChem BioAssay (NCATS) are described below.

Values joined by “and” are separate entries in the source; they are usually repeats but may differ in a detail not shown here. Identical values can stand only once. Inconclusive results are not listed. A number with no mark means an inactive call. Active and inactive are the calls of the source. Calls come from the whole dose curve; as a rule, active = well fitted curve in the direction sought with a large enough effect; inconclusive = small, poorly fitted or top-dose-only effect, or another doubt; inactive = no such curve, though single readings can be large or run the other way.
% is set by controls: 0 for no effect and ±100 for the full control effect; potency is the fitted concentration of half-maximal effect.

The assay is described as follows: qHTS Assay for Identifying Gametocytocidal Compounds (AID 743244).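 For max response: actives lower the fluorescent signal which means gametocytes are killed.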 Conditions: P. falciparum 3D7 stage III-V gametocytes, alamarBlue, 72 h; max response: active compounds read low. The essentials:
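P. falciparum 3D7 stage III–V gametocytes (20,000 cells/well) were exposed to compounds for 72 h at 37 °C, 5% CO2. AlamarBlue was then added for 24 h; decreased resorufin fluorescence (Ex 525/Em 598 nm) indicated loss of viability.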
As to `CCOC(=O)COc1ccc2c(=O)cc(-c3ccccc3)oc2c1`, the max response was 51.1% and 12.3%.

As for `O=P(O)(O)OC(CO)CO`, the max response is 10.5%.

On to `C=CCNC1=C2C[C@@H](C)C[C@H](OC)[C@H](O)[C@@H](C)/C=C(\C)[C@H](OC(N)=O)[C@@H](OC)/C=C\C=C(/C)C(=O)NC(=CC1=O)C2=O`, for which the Potency is 2820 nM (active).

In the case of `CC1=C(C(=O)OCCN(Cc2ccccc2)c2ccccc2)C(c2cccc([N+](=O)[O-])c2)C(P2(=O)OCC(C)(C)CO2)=C(C)N1` (stereo unspecified), the max response is 12.9%.

For the molecule `C=C1CC2C3CCC4=CC(=O)C=C[C@]4(C)[C@@]3(F)[C@@H](O)C[C@]2(C)[C@@]1(O)C(=O)COC(C)=O` (stereo partly specified), the max response was -3.67%.

With `CCCCOC(=O)C(=O)Nc1cccc(-c2nn[nH]n2)c1`, the max response is 31.5%.

As to `O=P(O)(O)OC(Cn1cncn1)(Cn1cncn1)c1ccc(F)cc1F`, the max response was 1.82%.

Turning to `C/C=C1\NC(=O)[C@H]2CSSCC/C=C/[C@H](CC(=O)N[C@H](C(C)C)C(=O)N2)OC(=O)C(C(C)C)NC1=O` (stereo partly specified), the Potency was 590 nM (active).

Regarding `CC1(C)S[C@@H]2[C@H](NC(=O)[C@H](N)c3ccccc3)C(=O)N2[C@H]1C(=O)OCOC(=O)[C@@H]1N2C(=O)C[C@H]2S(=O)(=O)C1(C)C`, the max response was 8.04%.

Consider `O=C[C@H](O)[C@@H](O)[C@H](O[C@H]1O[C@H](CO)[C@@H](O[C@H]2O[C@H](CO)[C@@H](O)[C@H](O)[C@H]2O)[C@H](O)[C@H]1O)[C@H](O)CO`, for which the max response is 10.4%.

Regarding `CCCCCCCCCCCCCCCCCC(=O)[O][Al]`, the max response is -2.25%.
